Source: PubChem (several laboratories)
Gli-Sufu antag: Gli-Sufu pathway antagonism; Sufu-KO-LIGHT fibroblasts, Gli luciferase reporter luminescence; inhibition, % at 5 µM; 340,000 compounds, 0.74% hits;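 active = inhibition above about 55%, limit read from the data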
SMARCA2 activ: increases SMARCA2 function in MMTV reporter cells; MG213 cells, MMTV-luciferase reporter, dexamethasone, overnight; activation, % at 9.1 µM; 370,000 compounds, 1% hits; in the data active = activation above about 7.8%
esBAF inh: SWI/SNF esBAF complex inhibition; mouse ES cells, Bmi1-luciferase knock-in reporter, 24 h; 100% = twice the neutral-well signal; reporter increase, % at 12.5 µM; 350,000 compounds, 2% hits; in the data active = activation above about 40%;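 also: a rise in the Bmi1 reporter signal indicates esBAF inhibition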
Jurkat NFkB inh: inhibitors of the PMA/ionomycin-induced NF-kB reporter in Jurkat cells; 330,000 compounds, 0.53% hits; PMA/ionomycin-induced NF-kB luciferase reporter, luminescence; inhibition, % at 4 µM; in the data active = inhibition above about 50%
697 NFkB inh: inhibitors of the PMA/ionomycin-induced NF-kB reporter in 697 B cells | 697 B-cell NF-kB luciferase reporter, 16 h | inhibition, % at 4 µM | 330,000 compounds, 0.33% hits | AID 435022; in the data active = inhibition above about 35%
Jurkat NFkB conf: inhibitors of the PMA/ionomycin-induced NF-kB reporter in Jurkat cells, retest | shares compounds with Jurkat NFkB inh | Jurkat NF-kB luciferase, 16 h | inhibition, % at 4 µM | 2,700 compounds, 27% hits | AID 435020;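 active = inhibition reaching about 45% at 4 µM in either replicate, limit read from the data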
697 NFkB conf: inhibitors of the PMA/ionomycin-induced NF-kB reporter in 697 B cells, retest | shares compounds with 697 NFkB inh | 697 B-cell NF-kB luciferase, 16 h | inhibition, % at 4 µM | 2,000 compounds, 35% hits; in the data active = inhibition mostly above about 28%, no sharp cut-off; inactive = mostly below about 22%
Hits are given with their value; i = inactive; nt = no result shown. Compounds with a hit are over-represented: about 3.3% of the library has one in this group of screens.

SMILES	Gli-Sufu antag	SMARCA2 activ	esBAF inh	Jurkat NFkB inh	697 NFkB inh	Jurkat NFkB conf	others
O=C(O)[C@H]1[C@H](CO)[C@H]2Cn3c(ccc(-c4ccncc4)c3=O)[C@@H]1N2C(=O)C1CCC1	nt	nt	i	nt	nt	nt
COc1ccc(/C=N\N=C(N)N)cc1	i	i	nt	51	i	i
CC(=O)O[C@@]12CO[C@@H]1C[C@H](O)[C@@]1(C)C(=O)[C@H](O)C3=C(C)[C@@H](OC(=O)[C@H](O)[C@@H](NC(=O)c4ccccc4)c4ccccc4)C[C@@](O)([C@@H](OC(=O)c4ccccc4)C12)C3(C)C (stereo partly drawn)	i	i	i	68	i	64
C[C@]12CC[C@H](O)C[C@H]1CC[C@@H]1[C@@H]2CC[C@]2(C)[C@@H](C3=CC(=O)OC3)CC[C@]12O	i	i	i	101	i	91
CNC(=O)Oc1cccc(-c2cn3cc(Cl)ccc3n2)c1	i	i	nt	i	i	nt	697 NFkB conf=i
O=C(O)[C@@H]1[C@@H](CO)[C@@H]2Cn3c(cccc3=O)[C@H]1N2C(=O)c1ccccc1	nt	nt	i	nt	nt	nt
O=C(Cc1ccccn1)N1CCCCN2[C@H](C1)[C@@H](c1ccc(-c3ccccc3F)cc1)[C@@H]2CO	nt	nt	i	nt	nt	nt
CC(=O)O[C@H]1C(=O)[C@@]2(C)C([C@H](OC(=O)c3ccccc3)[C@]3(O)C[C@H](OC(=O)[C@H](O)[C@@H](NC(=O)Cc4ccccc4)c4ccccc4)C(C)=C1C3(C)C)[C@]1(OC(C)=O)CO[C@@H]1C[C@@H]2O (stereo partly drawn)	i	i	i	62	i	62
C=C1[C@@H](C)C2[C@H](Cc3ccccc3)NC(=O)[C@]23[C@H](OC(C)=O)/C=C/[C@@](C)(O)C(=O)[C@@H](C)C/C=C/[C@H]3[C@@H]1O (stereo partly drawn)	nt	i	nt	nt	nt	nt
COC(=O)C1CN(C#N)N(c2ccc(Cl)cc2)C12c1ccccc1-c1ccccc12 (stereo not drawn)	i	nt	nt	87	i	60
CC=Cc1ccc2n(c1=O)C[C@H]1[C@H](CO)[C@@H](C(=O)OC)[C@@H]2N1C(=O)CC1CC1 (mixture of isomers)	nt	nt	i	nt	nt	nt
C=C1C(=O)O[C@@H]2C[C@@H](C)[C@@H]3C4OC4C(=O)[C@@]3(C)[C@@H](O)[C@H]12 (stereo partly drawn)	i	i	i	58	i	i	697 NFkB conf=i
O=C(O)[C@@H]1[C@@H](CO)[C@@H]2Cn3c(ccc(-c4ccccc4)c3=O)[C@H]1N2C(=O)C1CCCCC1	nt	nt	i	nt	nt	nt
CN1/C(=C\C=C\C2=[N+](C)c3ccc4ccccc4c3C2(C)C)C(C)(C)c2ccccc21	nt	nt	nt	99	i	84
O=C(Cc1ccccc1)N1C[C@@H]2[C@H](c3ccccc31)[C@@H](CO)N2Cc1ccccc1	nt	nt	i	nt	nt	nt
COc1ccc(-[n+]2c(-c3ccccc3)cc(-c3ccc(C)cc3)cc2-c2ccccc2)cc1	91	i	i	66	i	i
CC=Cc1ccc2n(c1=O)C[C@@H]1[C@@H](CO)[C@H](C(=O)OC)[C@H]2N1S(=O)(=O)c1cccc(C)c1 (mixture of isomers)	nt	nt	i	nt	nt	nt
COc1cc(C2c3cc4c(cc3CC3COC(=O)C32)OCO4)cc(OC)c1OC (stereo not drawn)	i	i	i	53	i	49
CN(C)C(=O)O/N=C(\N)COc1ccc(C(C)(C)C)cc1	i	i	i	60	i	i
COc1ccc(-c2ccc3n(c2=O)C[C@H]2[C@H](CO)[C@@H](C(=O)O)[C@@H]3N2C(=O)c2ccccc2F)cc1	nt	nt	i	nt	nt	nt
NC(N)=N/N=C/c1ccc(N(c2ccccc2)c2ccccc2)cc1	i	i	i	61	i	i
Cc1nc2c(=O)n(C)c(=O)nc-2n(C)n1	76	i	nt	56	i	100
CC1(C)C[C@H]2C=C(C=O)[C@]3(C=O)C[C@]3(C)[C@H]2C1	i	i	i	94	i	52
CC12CCC(O)CC1CCC1C2CCC2(C)C(C3=CC(=O)OC3)CCC12O (stereo not drawn)	i	i	nt	nt	nt	nt
NC(N)=N/N=C/c1ccc(N2CCOCC2)cc1	i	i	nt	i	i	nt
COC(=O)[C@H]1[C@H](CO)[C@H]2Cn3c(ccc(/C=C/c4ccccc4)c3=O)[C@@H]1N2C(=O)C1CC1	nt	nt	i	nt	nt	nt
